Experimental data reported in the supplement of paper PMC9446081.
± gives the standard deviation of the averaged measurements.

Key:
Assay in all cases: relative enzymatic activity vs untreated control (fraction); higher = less inhibition
Settings in all cases: 100 µM; incubation time: 2 h at 37 C
DNA gyrase = tested on: DNA gyrase
Experimental: (§1)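 In vitro enzymatic inhibition assays (ProFoldin kits) for 12 purified essential E. coli enzymes or complexes, each treated with 218 active antibacterial compounds at 100 µM for 2 h at 37°C. Read-outs were fluorescence or absorbance (phosphate detection, dye binding), converted to activity via standard curves and expressed relative to untreated DMSO controls.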

DNA helicase = DNA helicase (UniProt P0ACB1)
Chain of DNA helicase (P0ACB1 whole entry): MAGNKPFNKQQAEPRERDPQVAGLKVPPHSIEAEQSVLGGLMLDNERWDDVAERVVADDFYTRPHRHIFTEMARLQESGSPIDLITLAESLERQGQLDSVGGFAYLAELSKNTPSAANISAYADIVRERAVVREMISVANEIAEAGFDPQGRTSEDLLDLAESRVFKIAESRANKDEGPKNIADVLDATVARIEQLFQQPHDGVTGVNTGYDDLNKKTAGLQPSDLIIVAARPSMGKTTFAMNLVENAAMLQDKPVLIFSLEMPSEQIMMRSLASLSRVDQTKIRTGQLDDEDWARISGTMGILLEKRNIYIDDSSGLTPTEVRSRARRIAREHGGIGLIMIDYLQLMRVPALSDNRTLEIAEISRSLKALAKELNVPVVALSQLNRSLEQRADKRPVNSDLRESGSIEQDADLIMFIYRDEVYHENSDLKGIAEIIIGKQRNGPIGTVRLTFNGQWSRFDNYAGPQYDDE
Experimental: as §1

DNA ligase = DNA ligase (UniProt B1XA82)
Chain of DNA ligase (B1XA82 whole entry): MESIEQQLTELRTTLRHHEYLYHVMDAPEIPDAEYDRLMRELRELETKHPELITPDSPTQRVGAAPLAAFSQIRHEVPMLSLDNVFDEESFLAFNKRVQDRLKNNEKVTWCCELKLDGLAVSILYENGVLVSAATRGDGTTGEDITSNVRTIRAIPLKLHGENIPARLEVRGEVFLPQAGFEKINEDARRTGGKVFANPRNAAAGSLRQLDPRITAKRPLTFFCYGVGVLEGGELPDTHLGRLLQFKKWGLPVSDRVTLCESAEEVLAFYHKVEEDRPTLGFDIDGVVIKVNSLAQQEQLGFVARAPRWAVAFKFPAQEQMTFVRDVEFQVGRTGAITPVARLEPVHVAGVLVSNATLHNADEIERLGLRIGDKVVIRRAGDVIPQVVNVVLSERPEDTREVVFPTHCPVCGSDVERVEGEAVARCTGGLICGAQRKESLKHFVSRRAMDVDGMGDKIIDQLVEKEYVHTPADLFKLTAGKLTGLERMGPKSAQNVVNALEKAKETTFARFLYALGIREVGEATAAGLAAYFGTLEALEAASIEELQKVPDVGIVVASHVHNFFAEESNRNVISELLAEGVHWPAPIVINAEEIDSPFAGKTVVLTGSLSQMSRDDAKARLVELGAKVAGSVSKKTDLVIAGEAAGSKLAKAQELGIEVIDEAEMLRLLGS
Experimental: as §1

DNA polymerase = DNA polymerase (UniProt P10443)
Chain of DNA polymerase (P10443 whole entry): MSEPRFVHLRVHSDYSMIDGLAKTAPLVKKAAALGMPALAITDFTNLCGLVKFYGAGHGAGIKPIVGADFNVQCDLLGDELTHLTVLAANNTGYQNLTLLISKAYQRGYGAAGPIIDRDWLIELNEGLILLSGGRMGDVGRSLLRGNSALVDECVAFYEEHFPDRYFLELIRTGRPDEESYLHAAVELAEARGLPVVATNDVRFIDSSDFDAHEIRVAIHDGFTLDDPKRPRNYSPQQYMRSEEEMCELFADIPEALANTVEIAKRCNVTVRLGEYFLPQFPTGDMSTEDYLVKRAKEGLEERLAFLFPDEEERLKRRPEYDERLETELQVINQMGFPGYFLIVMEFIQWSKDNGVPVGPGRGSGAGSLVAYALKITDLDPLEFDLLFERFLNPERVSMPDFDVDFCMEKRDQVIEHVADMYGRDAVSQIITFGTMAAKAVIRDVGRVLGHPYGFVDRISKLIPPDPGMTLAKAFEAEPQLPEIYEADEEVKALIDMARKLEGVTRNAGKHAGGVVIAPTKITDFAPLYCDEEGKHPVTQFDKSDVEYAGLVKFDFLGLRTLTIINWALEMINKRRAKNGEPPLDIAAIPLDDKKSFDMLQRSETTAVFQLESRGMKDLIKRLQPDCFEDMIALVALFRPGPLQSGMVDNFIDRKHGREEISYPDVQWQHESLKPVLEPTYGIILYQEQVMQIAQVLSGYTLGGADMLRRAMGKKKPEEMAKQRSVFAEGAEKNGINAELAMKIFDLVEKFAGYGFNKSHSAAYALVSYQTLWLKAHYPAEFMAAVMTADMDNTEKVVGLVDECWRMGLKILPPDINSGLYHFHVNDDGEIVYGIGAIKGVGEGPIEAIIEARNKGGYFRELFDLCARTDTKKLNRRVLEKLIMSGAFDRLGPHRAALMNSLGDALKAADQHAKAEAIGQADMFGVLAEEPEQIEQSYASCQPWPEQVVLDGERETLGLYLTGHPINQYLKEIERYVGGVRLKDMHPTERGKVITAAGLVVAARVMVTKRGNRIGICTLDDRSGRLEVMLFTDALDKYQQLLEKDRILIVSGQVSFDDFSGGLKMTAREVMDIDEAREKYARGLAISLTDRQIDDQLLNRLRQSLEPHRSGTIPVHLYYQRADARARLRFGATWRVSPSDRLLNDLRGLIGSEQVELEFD
Experimental: as §1

DNA primase = DNA primase (UniProt P0ABS7)
Chain of DNA primase (P0ABS7 whole entry): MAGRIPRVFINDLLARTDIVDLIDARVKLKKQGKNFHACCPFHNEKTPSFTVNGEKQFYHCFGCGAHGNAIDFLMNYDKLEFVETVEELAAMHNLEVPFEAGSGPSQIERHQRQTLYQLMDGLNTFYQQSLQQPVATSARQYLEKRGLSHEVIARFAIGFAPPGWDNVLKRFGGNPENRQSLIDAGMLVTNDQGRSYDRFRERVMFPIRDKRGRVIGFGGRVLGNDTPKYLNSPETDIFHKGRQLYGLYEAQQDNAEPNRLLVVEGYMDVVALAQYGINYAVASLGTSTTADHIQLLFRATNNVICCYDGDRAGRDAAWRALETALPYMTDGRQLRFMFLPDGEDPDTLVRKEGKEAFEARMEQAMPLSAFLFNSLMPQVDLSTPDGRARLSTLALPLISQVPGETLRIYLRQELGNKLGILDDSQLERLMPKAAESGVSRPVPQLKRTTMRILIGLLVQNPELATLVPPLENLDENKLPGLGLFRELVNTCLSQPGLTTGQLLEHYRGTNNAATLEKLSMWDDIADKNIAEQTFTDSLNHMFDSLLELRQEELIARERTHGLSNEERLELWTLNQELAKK
Experimental: as §1

GlmU = GlmU (UniProt A7ZTU1)
Chain of GlmU (A7ZTU1 whole entry, looked up): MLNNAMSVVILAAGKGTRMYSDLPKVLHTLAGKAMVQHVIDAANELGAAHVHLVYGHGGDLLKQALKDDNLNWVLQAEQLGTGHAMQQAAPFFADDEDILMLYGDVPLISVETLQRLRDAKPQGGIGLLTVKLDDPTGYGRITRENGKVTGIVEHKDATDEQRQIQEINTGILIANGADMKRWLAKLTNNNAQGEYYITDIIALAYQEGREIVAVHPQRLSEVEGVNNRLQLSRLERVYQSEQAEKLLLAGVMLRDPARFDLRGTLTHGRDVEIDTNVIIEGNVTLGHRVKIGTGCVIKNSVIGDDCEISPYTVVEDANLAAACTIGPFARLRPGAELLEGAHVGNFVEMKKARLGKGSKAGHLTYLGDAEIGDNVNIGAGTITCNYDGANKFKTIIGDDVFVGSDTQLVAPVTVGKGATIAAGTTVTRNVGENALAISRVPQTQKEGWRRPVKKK
Experimental: as §1

Guanlyate kinase = Guanlyate kinase (UniProt Q0TBG1)
Chain of Guanlyate kinase (Q0TBG1 whole entry): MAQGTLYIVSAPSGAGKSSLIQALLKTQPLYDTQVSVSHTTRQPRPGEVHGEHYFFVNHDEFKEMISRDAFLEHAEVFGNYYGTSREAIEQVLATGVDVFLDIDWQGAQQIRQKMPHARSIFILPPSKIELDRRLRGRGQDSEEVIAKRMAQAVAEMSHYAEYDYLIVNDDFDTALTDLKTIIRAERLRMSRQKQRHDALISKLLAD
Experimental: as §1

MurA = MurA (UniProt Q3YX52)
Chain of MurA (Q3YX52 whole entry): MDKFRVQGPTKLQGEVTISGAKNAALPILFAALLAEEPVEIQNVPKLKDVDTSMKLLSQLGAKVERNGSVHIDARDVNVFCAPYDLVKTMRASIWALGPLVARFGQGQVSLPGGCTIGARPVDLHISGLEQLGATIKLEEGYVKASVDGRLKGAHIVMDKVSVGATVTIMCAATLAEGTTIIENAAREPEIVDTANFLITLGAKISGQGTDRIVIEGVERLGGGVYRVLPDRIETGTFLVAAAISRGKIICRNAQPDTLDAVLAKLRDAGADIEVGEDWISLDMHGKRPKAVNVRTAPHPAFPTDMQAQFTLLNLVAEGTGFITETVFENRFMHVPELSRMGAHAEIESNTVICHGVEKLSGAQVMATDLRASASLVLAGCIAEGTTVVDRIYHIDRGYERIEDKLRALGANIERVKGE
Experimental: as §1

MurD = biological target: T1, MurD (UniProt P14900)
T1 sequence (whole entry): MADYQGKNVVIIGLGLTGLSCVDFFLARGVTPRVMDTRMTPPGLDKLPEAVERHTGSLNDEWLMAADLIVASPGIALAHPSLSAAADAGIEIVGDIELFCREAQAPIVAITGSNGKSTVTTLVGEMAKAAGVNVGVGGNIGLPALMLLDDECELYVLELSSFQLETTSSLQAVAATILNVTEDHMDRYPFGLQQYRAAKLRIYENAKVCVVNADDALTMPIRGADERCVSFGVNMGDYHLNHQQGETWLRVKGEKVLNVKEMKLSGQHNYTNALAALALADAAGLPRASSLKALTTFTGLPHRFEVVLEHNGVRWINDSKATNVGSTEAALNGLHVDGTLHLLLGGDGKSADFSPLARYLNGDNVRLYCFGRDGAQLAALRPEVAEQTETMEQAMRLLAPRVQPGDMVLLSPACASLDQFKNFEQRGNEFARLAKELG
Experimental: as §1

MurF = biological target: T2, MurF (UniProt P11880)
T2 sequence (whole entry): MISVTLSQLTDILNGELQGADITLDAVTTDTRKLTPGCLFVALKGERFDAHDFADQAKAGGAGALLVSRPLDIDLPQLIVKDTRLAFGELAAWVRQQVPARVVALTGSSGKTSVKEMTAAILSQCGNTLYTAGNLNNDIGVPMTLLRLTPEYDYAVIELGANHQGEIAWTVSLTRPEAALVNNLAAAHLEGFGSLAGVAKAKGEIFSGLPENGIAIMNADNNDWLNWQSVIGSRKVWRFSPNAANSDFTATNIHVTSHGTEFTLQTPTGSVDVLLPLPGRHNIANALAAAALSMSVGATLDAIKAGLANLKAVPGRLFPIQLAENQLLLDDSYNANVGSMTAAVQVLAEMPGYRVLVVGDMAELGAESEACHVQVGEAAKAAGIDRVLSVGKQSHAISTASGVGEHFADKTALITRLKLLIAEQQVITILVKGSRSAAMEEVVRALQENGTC
Experimental: as §1

RNA polymerase = tested on: RNA polymerase
Experimental: as §1

Compound	relative enzymatic activity (DNA gyrase)	relative enzymatic activity (DNA helicase)	relative enzymatic activity (DNA ligase)	relative enzymatic activity (DNA polymerase)	relative enzymatic activity (DNA primase)	relative enzymatic activity (GlmU)	relative enzymatic activity (Guanlyate kinase)	relative enzymatic activity (MurA)	relative enzymatic activity (MurD)	relative enzymatic activity (MurF)	relative enzymatic activity (RNA polymerase)
NC(C(=O)NC1C(=O)N2C(C(=O)O)=C(Cl)CSC12)c1ccccc1 (stereo not given)	1.09 ± 0.06	0.441 ± 0.046	1.07 ± 0.039	1.38 ± 0.51	0.74 ± 0.23	0.982 ± 0.015	1.04 ± 0.088	0.0755 ± 0.013	0.58 ± 0.4	0.945 ± 0.26	0.971 ± 0.085
Cl.O=C1CC2(CCCC2)CC(=O)N1CCCCN1CCN(c2ncccn2)CC1	0.812 ± 0.33	0.485 ± 0.034	0.999 ± 0.1	1.05 ± 0.045	0.81 ± 0.029	1.03 ± 0.042	1 ± 0.013	0.865 ± 0.1	0.609 ± 0.44	0.97 ± 0.21	0.83 ± 0.039
CC(NCCCc1cccc(C(F)(F)F)c1)c1cccc2ccccc12.Cl (stereo not given)	1.09 ± 0.12	0.434 ± 0.07	1.1 ± 0.31	1.18 ± 0.25	0.676 ± 0.16	1.08 ± 0.17	1.01 ± 0.032	0.749 ± 0.32	0.58 ± 0.37	0.953 ± 0.19	0.817 ± 0.077
CCn1cc(C(=O)O)c(=O)c2cc(F)c(N3CCNCC3)cc21	0.00604 ± 0.0086	0.468 ± 0.034	0.906 ± 0.16	1.37 ± 0.53	0.659 ± 0.12	1.01 ± 0.015	1.01 ± 0.11	0.799 ± 0.017	0.573 ± 0.36	0.977 ± 0.21	0.849 ± 0.075
CC1c2cccc(O)c2C(=O)C2=C(O)C3(O)C(=O)C(C(N)=O)=C(O)C(N(C)C)C3C(O)C21.Cl (stereo not given)	0.996 ± 0.098	0.728 ± 0.41	1.05 ± 0.12	1.34 ± 0.32	0.734 ± 0.2	0.971 ± 0.048	1.12 ± 0.046	0.431 ± 0.093	0.572 ± 0.37	0.943 ± 0.17	0.9639 ± 0.0043
O=C1NCCN1c1ncc([N+](=O)[O-])s1	0.684 ± 0.55	0.564 ± 0.22	0.852 ± 0.12	1.16 ± 0.25	0.839 ± 0.018	0.982 ± 0.011	0.863 ± 0.052	0.658 ± 0.11	0.628 ± 0.47	0.389 ± 0.55	0.792 ± 0.11
O=C1C=CC(=O)N1	0.511 ± 0.14	0.616 ± 0.23	0.848 ± 0.071	1 ± 0.3	0.801 ± 0.014	0.973 ± 0.066	0.814 ± 0.18	0.171 ± 0.052	0.533 ± 0.5	0.951 ± 0.22	0.83 ± 0.2
Nc1nc(/C(=N/O)C(=O)N[C@@H]2C(=O)N3C(C(=O)O)=C(/C=C4\CCN([C@@H]5CCNC5)C4=O)CS[C@H]23)ns1	0.279 ± 0.18	0.389 ± 0.35	0.901 ± 0.11	1.08 ± 0.3	0.816 ± 0.035	0.83 ± 0.021	0.881 ± 0.12	0.0852 ± 0.03	0.57 ± 0.38	1.1 ± 0.069	0.561 ± 0.045
Oc1ccc(Cl)c2cccnc12	0.354 ± 0.41	0.534 ± 0.19	1.03 ± 0.24	1.12 ± 0.21	0.7986 ± 0.0017	0.9167 ± 0.0045	0.821 ± 0.036	0.442 ± 0.04	0.656 ± 0.46	1.02 ± 0.23	0.854 ± 0.1
NC[C@H]1O[C@H](O[C@H]2[C@H](O)[C@@H](O[C@H]3O[C@H](CO)[C@@H](O)[C@H](N)[C@H]3O)[C@H](N)C[C@@H]2N)[C@H](N)C[C@@H]1O	0.902 ± 0.18	0.378 ± 0.22	0.91 ± 0.034	1.19 ± 0.21	0.572 ± 0.14	1.02 ± 0.033	0.443 ± 0.1	0.747 ± 0.093	0.609 ± 0.42	0.956 ± 0.23	0.906 ± 0.048
Cc1cn(C2CC(N=[N+]=[N-])C(CO)O2)c(=O)[nH]c1=O (stereo not given)	0.801 ± 0.34	0.472 ± 0.1	1.38 ± 0.076	1.3 ± 0.36	0.692 ± 0.18	1.002 ± 0.0012	0.865 ± 0.097	0.77 ± 0.043	0.573 ± 0.35	0.97 ± 0.2	0.887 ± 0.0091
CN(C)C1C(O)=C(C(N)=O)C(=O)C2(O)C(O)=C3C(=O)c4c(O)ccc(Cl)c4C(C)(O)C3CC12.Cl (stereo not given)	1.15 ± 0.17	0.47 ± 0.023	1.03 ± 0.23	1.35 ± 0.47	0.707 ± 0.21	0.974 ± 0.048	0.961 ± 0.076	0.767 ± 0.014	0.584 ± 0.37	0.93 ± 0.17	0.822 ± 0.027
COC1C=COC2(C)Oc3c(C)c(O)c4c(O)c(c(C=NN5CCN(C)CC5)c(O)c4c3C2=O)NC(=O)C(C)=CC=CC(C)C(O)C(C)C(O)C(C)C(OC(C)=O)C1C (stereo not given)	0.468 ± 0.18	0.717 ± 0.33	0.8414 ± 0.0057	0.862 ± 0.32	0.507 ± 0.0061	0.288 ± 0.02	0.399 ± 0.0045	0.0919 ± 0.015	0.175 ± 0.081	0.464 ± 0.051	0.0875 ± 0.0034
CC[C@H]1OC(=O)[C@H](C)[C@@H](O[C@H]2C[C@@](C)(OC)[C@@H](O)[C@H](C)O2)[C@H](C)[C@@H](O[C@@H]2O[C@H](C)C[C@H](N(C)C)[C@H]2O)[C@](C)(O)C[C@@H](C)CN(C)[C@H](C)[C@@H](O)[C@]1(C)O	0.608 ± 0.34	0.527 ± 0.072	0.871 ± 0.086	1.04 ± 0.12	0.836 ± 0.027	0.99 ± 0.031	0.865 ± 0.079	0.746 ± 0.079	0.58 ± 0.37	0.95 ± 0.23	0.897 ± 0.19
CN(C)c1ccc(O)c2c1C[C@H]1C[C@H]3[C@H](N(C)C)C(=O)C(C(N)=O)=C(O)[C@@]3(O)C(=O)[C@H]1C2=O	0.655 ± 0.27	0.659 ± 0.38	0.8389 ± 0.0033	0.961 ± 0.2	0.669 ± 0.027	0.995 ± 0.035	0.701 ± 0.069	0.0752 ± 0.015	0.623 ± 0.42	0.96 ± 0.18	0.304 ± 0.052
NC[C@H]1O[C@H](O[C@H]2[C@H](O)[C@@H](O[C@H]3O[C@H](CO)[C@@H](O)[C@H](N)[C@H]3O)[C@H](N)C[C@@H]2N)[C@H](N)[C@@H](O)[C@@H]1O	0.315 ± 0.23	0.151 ± 0.041	0.868 ± 0.093	0.916 ± 0.35	0.46 ± 0.095	0.992 ± 0.076	0.3862 ± 0.0032	0.686 ± 0.15	0.605 ± 0.41	0.975 ± 0.24	0.781 ± 0.22
NC(=O)[C@@H]1CC[C@@H]2CN1C(=O)N2OS(=O)(=O)O	0.771 ± 0.26	0.552 ± 0.18	0.834 ± 0.21	0.501 ± 0.71	0.803 ± 0.037	0.998 ± 0.01	0.947 ± 0.072	0.699 ± 0.17	0.604 ± 0.42	0.976 ± 0.22	0.809 ± 0.13
NCC[C@H](O)C(=O)N[C@@H]1C[C@H](N)[C@@H](O[C@H]2O[C@H](CN)[C@@H](O)[C@H](O)[C@H]2O)[C@H](O)[C@H]1O[C@H]1O[C@H](CO)[C@@H](O)[C@H](N)[C@H]1O	0.228 ± 0.0032	0.0994 ± 0.0019	0.871 ± 0.16	0.863 ± 0.26	0.508 ± 0.14	0.9473 ± 0.0079	0.438 ± 0.056	0.326 ± 0.1	0.608 ± 0.42	0.979 ± 0.24	0.699 ± 0.083
Cl.Cl.N=C(NCCCCCCNC(=N)NC(=N)Nc1ccc(Cl)cc1)NC(=N)Nc1ccc(Cl)cc1	0.0297 ± 0.042	0.0449 ± 0.0094	0.488 ± 0.68	0.365 ± 0.03	0.306 ± 0.046	0.9017 ± 0.0055	0.341 ± 0.043	0.108 ± 0.015	0.545 ± 0.35	0.871 ± 0.16	0.0331 ± 0.011
CC(O)C1C(=O)N2C(C(=O)O)=C(SC3CNC(C(=O)N(C)C)C3)C(C)C12 (stereo not given)	0.734 ± 0.42	0.994 ± 0.1	1.45 ± 0.021	1.26 ± 0.3	0.719 ± 0.22	1.04 ± 0.19	0.973 ± 0.11	0.501 ± 0.29	0.487 ± 0.33	0.584 ± 0.82	1.09 ± 0.28
